Test results: PubChem BioAssay AID434989 (The Scripps Research Institute Molecular Screening Center, 2010)
Screen size: about 330,000 compounds; about 1,400 (0.42%) were called active. This is one part of a sample in which actives are shown more often than they occur. A number with no mark means an inactive call.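 How the source made its calls: active means inhibition above its plate's threshold, mean inhibition of all tested compounds on the plate plus 3 SD (cut at about 37% in these data); inactive means the rest.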

Target: Orexin/Hypocretin receptor type 1 (Homo sapiens) (UniProt O43613)
Assay: blockers of orexin-A calcium signaling via HCRTR1 – fluorescence, CHO/OX1R cells, Fluo-8 calcium, primary screen (AID 434989);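 further: 0% = orexin A challenge wells and 100% = SB-334867-A antagonist wells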
Conditions: Fluo-8 calcium fluorescence, at 5 µM, stronger effect = higher value

Chain of Orexin/Hypocretin receptor type 1 (Homo sapiens) (O43613 whole entry, looked up): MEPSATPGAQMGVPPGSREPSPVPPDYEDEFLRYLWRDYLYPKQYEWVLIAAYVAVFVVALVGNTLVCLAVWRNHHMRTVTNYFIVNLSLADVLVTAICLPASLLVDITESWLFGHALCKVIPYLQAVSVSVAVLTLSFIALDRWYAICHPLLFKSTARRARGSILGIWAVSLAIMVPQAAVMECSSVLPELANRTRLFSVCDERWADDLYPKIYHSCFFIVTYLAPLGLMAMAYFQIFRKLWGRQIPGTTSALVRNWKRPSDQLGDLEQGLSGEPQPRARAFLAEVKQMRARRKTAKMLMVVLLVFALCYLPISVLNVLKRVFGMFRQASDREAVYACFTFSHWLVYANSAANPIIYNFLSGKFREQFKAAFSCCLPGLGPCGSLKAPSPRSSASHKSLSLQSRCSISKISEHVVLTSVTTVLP

Row | Compound | inhibition
1 | Cn1c(/C(C#N)=C2/CCCCCN2)nc2ccccc21 | -27.9%
2 | Cc1ccccc1OCC(=O)Nc1ccc(N2CCN(C(=O)C(C)C)CC2)c(Cl)c1 | 47.2% (active)
3 | Cc1cccc(OCC(=O)NC(=S)Nc2ccccc2N2CCOCC2)c1 | -22.4%
4 | CN(C)C(=O)CCc1ccc2c3c([nH]c2c1)[C@]1(C)[C@@H](C(=O)N2CCCCC2)C[C@H](CC(=O)NCCC2=CCCCC2)C(=O)N1CC3 | -30.3%
5 | Cc1cc(C)cc(OCC(=O)NC(C)c2ccccc2)c1 (stereo not given) | -37.8%
6 | C/C(N)=C(/C#N)C(=O)COC(=O)c1cc(-c2ccccc2)nc2ccc(Br)cc12 | 5.4%
7 | C=CC[C@@H](Cc1ccc(F)cc1)C(=O)OC[C@H]1CCCN1C(=O)[C@H](CC=C)CC(=O)N(CCO)Cc1ccccc1 | 24.4%
8 | O=C(Cc1ccc(Cl)c(Cl)c1)Nc1ccc(SC(F)F)cc1 | -12.3%
9 | CC[C@]12c3[nH]c4ccc(Cl)cc4c3CCN1C(=O)[C@@H](CC(=O)NCCCOC)C[C@@H]2C(=O)N1CCN(C(=O)C2CC2)CC1 | -13.7%
10 | COCCn1c(C)cc(C(=O)CN2c3cccc4cccc(c34)S2(=O)=O)c1C | -15.1%
11 | COc1ccc(CNC(=O)COC(=O)C(CCSC)N2C(=O)c3ccccc3C2=O)cc1 (stereo not given) | -29.7%
12 | CCOc1ccccc1Nc1nnc(SCC(=O)NCC2CCCO2)s1 (stereo not given) | -22.1%
13 | Cc1nn(C)cc1N1C(=O)c2cccc3c(N)ccc(c23)C1=O | 38.4% (active)
14 | Cc1cc(OCCCC(=O)NCCN2C(=O)S/C(=C\c3cccnc3)C2=O)ccc1Cl | 94.3% (active)
15 | Fc1ccc2cnc(-c3ccccc3)cc2c1 | -19.1%
16 | O=C(COC(=O)/C=C/c1ccc(Br)o1)Nc1cccc(S(=O)(=O)N2CCOCC2)c1 | -6.48%
17 | C[C@@H](CN1CCC[C@H]1CN1C(N)=NC[C@@H]1Cc1ccccc1)N1C[C@@H](Cc2ccccc2)N(CCCC2CCCC2)C1=N | -9.98%
18 | COC(=O)c1ccc(/C=C/c2c(-c3ccc(OC)cc3)sc3ccccc23)cc1 | -6.38%
19 | CN(C)c1ccc(/C=C2\NC(=S)N(Cc3ccccc3)C2=O)cc1 | 91.7% (active)
20 | FC(F)(F)C1CCCN(c2nsc3ccccc23)C1 (stereo not given) | 46.1% (active)
21 | O=C(C[C@H]1C[C@H](C(=O)N2CCOCC2)[C@@]2(CCC3CCCC3)c3[nH]c4ccc(Cl)cc4c3CCN2C1=O)NCc1ccco1 | 21.8%
22 | O=C(Nc1cccc2cccnc12)c1cccc(Cl)c1 | -10.3%
23 | Cc1cc(-c2ccc(C)c(S(=O)(=O)NC(C)Cc3ccco3)c2)on1 (stereo not given) | 59.1% (active)
24 | O=[N+]([O-])c1c(NCCO)cc(Sc2nc3ccccc3s2)c2nonc12 | 59.3% (active)

Row | Compound | inhibition
25 | Cc1cc(C(=O)NC2CCCc3c2cnn3-c2cccc(C)c2C)c(C)o1 (stereo not given) | 26.6%
26 | COc1ccc(CCNC(=O)c2cc3sccc3n2C)cc1OC | -27.4%
27 | CC(NC(=O)COC(=O)CCC(=O)c1ccc(Cl)cc1)c1ccccc1 (stereo not given) | -2.79%
28 | O=C(N/N=C/c1c(Cl)[nH]c2ccccc12)c1sc2ccccc2c1Cl | 92.7% (active)
29 | COc1ccc(C(=O)NC2CCCc3c2cnn3-c2cccc(C)c2C)c(OC)n1 (stereo not given) | 44.8% (active)
30 | O=C(COC(=O)/C=C/c1cccc(Cl)c1)NCc1cccs1 | -21.7%
31 | O=C(NCCN1C(=O)S/C(=C\c2cccnc2)C1=O)c1cccc(OC(F)F)c1 | -28.3%
32 | CC(=O)N1CCCc2cc(S(=O)(=O)N3CCCC(C(=O)NCc4ccc(Cl)cc4)C3)ccc21 (stereo not given) | -22.5%
33 | CC(=O)c1c(C)[nH]c(C(=O)COC(=O)c2cccc(S(=O)(=O)N(C)c3ccccc3)c2)c1C | 63.5% (active)
34 | COc1cc(OC)cc(C(=O)N[C@H](C(=O)OCC(=O)NC(C)c2ccccc2)C(C)C)c1 (stereo not given in full) | 59% (active)
35 | CCNC(=O)CSc1nc(-c2ccccc2)cs1 | 4.28%
36 | CC(C)(C)c1ccc(/C=C/C(=O)Nc2ncccn2)cc1 | -7.7%
37 | Cc1cccc(NC(=O)Nc2cccc(Oc3c(F)c(F)c(F)c(F)c3F)c2)c1 | 50.4% (active)
38 | O=C(/C=C/c1ccc2c(c1)OCCO2)c1ccc(O)cc1 | -5.09%
39 | COc1cccc(/C=N/NC(=O)c2[nH]nc3c2CCc2ccccc2-3)c1O | 38.6% (active)
40 | O=C1[C@@H](c2ccccc2)[C@@H](c2ccccc2)N1c1cccnc1 | 42.8%
41 | OCCN(Cc1ccccc1)Cc1ccc(Cl)cc1 | 9.29%
42 | Cc1c(CN2CC[C@@H](N3CCN(c4ccccn4)CC3)[C@H](O)C2)[nH]c2ccc(F)cc12 | -18.8%
43 | CCN1C[C@@H]2[C@@H]3C(=O)N(Cc4ccccc4)C(=O)[C@@H]3[C@](Cc3ccccc3)(C(=O)OC)N2C1=NC1CCCCC1 | -11.5%
44 | N#C/C(=C1/CCCN1)c1ccccn1 | -3.72%
45 | Fc1ccc2[nH]c3c(N4CCSCC4)ncnc3c2c1 | 52.4% (active)
46 | Cc1ccc(S(=O)(=O)N2[C@@H](c3cccc(Cl)c3)C(C(=O)O)=CC[C@H]2c2ccc(Cl)c(Cl)c2)cc1 | 42%
47 | CC(=O)C[C@H](O)CC(=O)[C@@H]1OC(=O)[C@@H](C)C/C=C\Cc2ccccc21 | -24.4%
48 | C#CCOCCOCCOCCNc1nc(N2CCN(C(=O)[C@H](CO)n3cc([C@@H](N)C(C)C)nn3)CC2)nc(N2CCN(C(=O)[C@H](CCC(=O)O)n3cc([C@@H](N)[C@H](C)CC)nn3)CC2)n1 | 0.47%

Row | Compound | inhibition
49 | Fc1ccccc1/C=N/n1c(-c2cccnc2)n[nH]c1=S | -5.34%
50 | CC(NC(=O)COC(=O)Cn1cc(C(F)(F)F)ccc1=O)c1ccccc1 (stereo not given) | -5.69%
51 | O=C(CN1C(=O)NC2(CCCCCC2)C1=O)NCc1ccc(F)cc1 | -10.3%
52 | C=CCOc1cccc(C2C(C(=O)c3ccc(C)o3)=C(O)C(=O)N2CCCn2ccnc2)c1 (stereo not given) | -1.44%
53 | COC(=O)Cn1cc(/C=C/[N+](=O)[O-])c2ccccc21 | -4.68%
54 | C=CCOc1cccc(C2C(C(=O)c3ccc(C)o3)=C(O)C(=O)N2c2nnc(C)s2)c1 (stereo not given) | 51% (active)
55 | C/C=C/c1ccc(OCC(=O)NNC(=O)CN(C)S(=O)(=O)c2ccc(C)cc2)c(OC)c1 | -47.6%
56 | Cc1ccc(N2C(=O)N3[C@@H]4c5ccccc5OC[C@@H]4[C@@H](c4ccccc4)[C@@]3(C)C2=O)cc1 | -30.9%
57 | O=c1c2ccccc2nc2n1C(CSc1ccc(F)cc1)CN2 (stereo not given) | -5.98%
58 | Cc1ccc(O)c(NC(=S)NC(=O)COc2ccc(Br)cc2)c1 | 78.4% (active)
59 | CCOC(=O)N1CCN(C(=O)C2CCN(c3ncnc4c3sc3cccc(F)c34)CC2)CC1 | 65.7% (active)
60 | O=C1CCC/C=C/C[C@@H](CC(=O)N(CCO)Cc2ccccc2)C(=O)NC[C@H](c2ccccc2)O1 | -18%
61 | Cc1noc(C)c1NC(=O)Nc1cccc2c1O[C@H](CN(C)C(=O)Nc1ccccc1)[C@@H](C)CN([C@H](C)CO)C2=O | 1.33%
62 | CCOC(=O)[C@H]1[C@H]2COc3ccccc3[C@@H]2N2C(=O)CN(Cc3ccccc3)C(=O)[C@@]12C | -30.6%
63 | COC(=O)[C@]1(Cc2ccccc2)N[C@H](CN(C)S(=O)(=O)c2ccc(OC(F)(F)F)cc2)[C@@H]2C(=O)N(Cc3ccccc3)C(=O)[C@@H]21 | -14.3%
64 | CCN(CC)S(=O)(=O)c1ccc(N(C)CCc2ccc(OC)c(OC)c2)nc1 | -17%
65 | NCCN1CCN2C(=O)CN(C(=O)c3ccccc3)CC12 (stereo not given) | 3.19%
66 | COc1ccc2sc(-c3ccc(N(C)C)cc3)c(-c3ccc4cc[nH]c4c3)c2c1 | 1.84%
67 | CN(C)S(=O)(=O)c1cccc(NC(=O)Cc2ccsc2)c1 | -7.6%
68 | CN[C@H](C(=O)NC[C@H]1O[C@@H](n2cnc3c(N)ncnc32)[C@H](O)[C@@H]1O)[C@@H](C)OCc1ccccc1 | -13.1%
69 | O=C1CSc2ccc(C(=O)NCc3ccccn3)cc2N1 | 7.19%
70 | S=c1[nH]nc(-c2cc(-c3ccccc3)n[nH]2)n1/N=C/c1c2ccccc2cc2ccccc12 | 44.8% (active)
71 | O=C(CCCOc1ccccc1)NNC(=O)c1ccc(Cl)cc1 | -15.2%
72 | Nc1ncnc2c1ncn2[C@@H]1O[C@H](CNCc2cccn2-c2nccs2)[C@@H](O)[C@H]1O | -6.54%

Row | Compound | inhibition
73 | CCCCNc1c(-c2ccc(OC)c(Sc3ccc(OC)cc3)c2)nc2ccc(Cl)cn12 | -30.4%
74 | O=C(O)CC1=C(Nc2ccccc2)C(=O)N(c2ccccc2)C1c1ccc(Cl)cc1 (stereo not given) | -21.1%
75 | COc1ccccc1CNC(=O)C1CCCN(S(=O)(=O)c2cccc3cccnc23)C1 (stereo not given) | 79.2% (active)
76 | CN(c1ccccc1)c1ccc(/C=c2\s/c(=C(/C#N)C(=O)C(C)(C)C)n(Cc3ccco3)c2=O)cc1 | 42% (active)
77 | COc1cc(NS(=O)(=O)c2ccc(NC(C)=O)cc2)cc(OC)c1 | 9.3%
78 | Cc1ccc(C(=O)NCCNC(=O)c2cnccn2)cc1 | -1.97%
79 | Cn1c2ccccc2c(=O)c2c(=O)n(Cc3ccco3)c(COc3ccccc3)nc21 | -11.8%
80 | Oc1cccc(/C=N/Nc2ccc(Cl)nn2)c1O | -18.9%
81 | CCc1ccccc1NC(=O)c1ccc2snnc2c1 | -1.72%
82 | Cc1cccc(NC(=O)NC(=S)NC(=O)c2ccccc2)c1 | -26.4%
83 | N#Cc1nc(-c2cccc3ccccc23)oc1N | 56% (active)
84 | CN(Cc1ccccc1)C(=O)COC(=O)/C=C/c1ccc2c(c1)OCO2 | -11.9%
85 | O=C(Cn1ccc2cc(S(=O)(=O)N3CCCC3)ccc21)NCc1ccccc1 | -25.5%
86 | c1ccc(-c2cc3c(NCC4COc5ccccc5O4)ncnc3s2)cc1 (stereo not given) | -20%
87 | COc1ccc(CNC(=O)CNC(=O)c2sc3ccccc3c2Cl)cc1OC | -23.5%
88 | COc1ccc(CNc2nc(NCc3ccc(OC)cc3)c3ncn(C4CCCC4)c3n2)cc1 | -5.92%
89 | CCC(C(=O)Nc1ccc2c(c1)OCCO2)c1ccccc1 (stereo not given) | 3.71%
90 | O=C1c2ccccc2C(=O)N1c1cccc2ccccc12 | -17%
91 | CC(C)CC1NC(=O)c2cc(Cl)ccc2-n2c1nc1ccccc1c2=O (stereo not given) | -24.4%
92 | CC(=O)N/C(=C/c1ccc(Cl)cc1)C(=O)NCCc1c[nH]c2ccccc12 | -8.41%
93 | N#CC(=C1CCCC1)c1nc(-c2ccc(Cl)cc2)cs1 | -23.8%
94 | CCOC(=O)C1CCCN(C(=O)CSc2nnc3nc(C)cc(C)n23)C1 (stereo not given) | -14.2%
95 | C[N+](C)(CCCCCC[N+](C)(C)CCCN1C(=O)c2cccc3cccc(c23)C1=O)CCCN1C(=O)c2cccc3cccc(c23)C1=O | -0.77%
